Here are results for one sequence from paper PMC7862700, “An all-to-all approach to the identification of sequence-specific readers for epigenetic DNA modifications on cytosine”.

What all share (assay): DAPPL (digital affinity profiling via proximity ligation, sequencing); 10 mM Tris-HCl pH 7.5, 50 mM NaCl, 1 mM DTT, 4% glycerol, room temperature, 30 min; GST-TFs on glutathione beads, 16-mer random dsDNA library, 0.1% formaldehyde crosslink after washing; high values mean tight binding
For one assay, the target named is T1, FEV (Homo sapiens, UniProt Q99581 1-238).
T1 sequence: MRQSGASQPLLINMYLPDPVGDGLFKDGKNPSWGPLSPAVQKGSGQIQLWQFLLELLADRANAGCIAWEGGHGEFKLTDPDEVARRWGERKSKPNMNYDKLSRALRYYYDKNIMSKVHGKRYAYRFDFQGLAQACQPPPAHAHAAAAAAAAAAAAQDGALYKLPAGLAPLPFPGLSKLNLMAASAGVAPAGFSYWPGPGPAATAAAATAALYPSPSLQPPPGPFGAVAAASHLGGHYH
Particulars: protein: recombinant; tags: N-terminal GST; dsDNA, one strand shown. In short, it runs like this: (§1)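 After expression in yeast as GST fusions, human transcription factors were bound to glutathione beads, DNA-barcoded and mixed with a tag-only sample. The pools were incubated with 200 nmole of a 16-mer random double-stranded DNA library in Tris/NaCl/DTT/glycerol buffer (30 min, room temperature), washed and crosslinked with 0.1% formaldehyde. Proximity ligation with BsaI/T4 ligase ran for 1 h at 37 °C, before PCR amplification and sequencing on an Illumina NextSeq500. Binding signal is a hexamer's read frequency for a factor divided by its frequency for the tag-only sample.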

In another assay the target is ETV5 (Homo sapiens, UniProt P41161 1-510). The following applies: protein: recombinant; tags: N-terminal GST; dsDNA, one strand shown. In short, it runs like this:
as §1

A further assay deals with HSF1 (Homo sapiens, UniProt Q00613 1-529). Particulars: protein: recombinant; tags: N-terminal GST; chain copies: 3; dsDNA, one strand shown. The procedure, abridged: as §1
Chain of HSF1 (Q00613 whole entry): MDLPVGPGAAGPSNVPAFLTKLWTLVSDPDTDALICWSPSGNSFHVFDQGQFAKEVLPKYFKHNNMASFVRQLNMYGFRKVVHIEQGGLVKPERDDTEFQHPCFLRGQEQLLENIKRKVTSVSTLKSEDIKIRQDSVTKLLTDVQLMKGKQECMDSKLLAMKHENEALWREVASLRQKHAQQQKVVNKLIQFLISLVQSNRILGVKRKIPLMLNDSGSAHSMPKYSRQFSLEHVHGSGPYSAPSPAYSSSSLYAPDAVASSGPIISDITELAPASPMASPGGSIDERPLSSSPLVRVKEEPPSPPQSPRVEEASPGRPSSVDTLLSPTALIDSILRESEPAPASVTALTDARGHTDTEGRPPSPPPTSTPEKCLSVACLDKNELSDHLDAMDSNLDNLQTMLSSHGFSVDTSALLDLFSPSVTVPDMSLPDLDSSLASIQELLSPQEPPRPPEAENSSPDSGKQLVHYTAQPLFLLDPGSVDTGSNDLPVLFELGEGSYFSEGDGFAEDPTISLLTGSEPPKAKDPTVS
Another assay addresses T2, SPIC (Homo sapiens, UniProt Q8N5J4 1-248).
T2 sequence: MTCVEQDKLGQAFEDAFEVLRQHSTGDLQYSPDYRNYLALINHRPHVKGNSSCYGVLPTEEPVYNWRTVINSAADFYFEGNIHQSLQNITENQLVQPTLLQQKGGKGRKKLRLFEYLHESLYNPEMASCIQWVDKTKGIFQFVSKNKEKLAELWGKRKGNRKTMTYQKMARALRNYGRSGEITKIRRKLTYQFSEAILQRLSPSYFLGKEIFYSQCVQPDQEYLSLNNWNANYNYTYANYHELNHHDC
Particulars: protein: recombinant; tags: N-terminal GST; dsDNA, one strand shown. The procedure, abridged: as §1

For another assay, the target named is ELF4 (Homo sapiens, UniProt Q99607 1-663). Particulars: protein: recombinant; tags: N-terminal GST; dsDNA, one strand shown. In short, it runs like this: as §1
Chain of ELF4 (Q99607 whole entry): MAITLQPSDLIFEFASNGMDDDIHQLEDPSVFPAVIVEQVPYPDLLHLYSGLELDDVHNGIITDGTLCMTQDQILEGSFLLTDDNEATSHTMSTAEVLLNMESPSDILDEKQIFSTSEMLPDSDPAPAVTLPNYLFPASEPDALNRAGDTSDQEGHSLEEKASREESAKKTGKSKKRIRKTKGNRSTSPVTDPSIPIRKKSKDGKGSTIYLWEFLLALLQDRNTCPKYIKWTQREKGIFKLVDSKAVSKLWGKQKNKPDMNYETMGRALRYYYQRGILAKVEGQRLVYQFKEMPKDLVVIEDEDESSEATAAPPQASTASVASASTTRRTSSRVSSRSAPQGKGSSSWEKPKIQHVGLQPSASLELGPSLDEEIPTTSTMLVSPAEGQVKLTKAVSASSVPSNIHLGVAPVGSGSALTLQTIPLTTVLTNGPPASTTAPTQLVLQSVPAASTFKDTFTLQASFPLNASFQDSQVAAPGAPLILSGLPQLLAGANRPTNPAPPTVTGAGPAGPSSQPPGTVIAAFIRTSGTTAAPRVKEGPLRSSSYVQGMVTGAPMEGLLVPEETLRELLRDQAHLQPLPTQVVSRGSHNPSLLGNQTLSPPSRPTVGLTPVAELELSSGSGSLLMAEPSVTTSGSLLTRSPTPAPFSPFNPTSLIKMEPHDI
Another assay deals with T3, ELK4 (Homo sapiens, UniProt P28324-2 1-405).
T3 sequence: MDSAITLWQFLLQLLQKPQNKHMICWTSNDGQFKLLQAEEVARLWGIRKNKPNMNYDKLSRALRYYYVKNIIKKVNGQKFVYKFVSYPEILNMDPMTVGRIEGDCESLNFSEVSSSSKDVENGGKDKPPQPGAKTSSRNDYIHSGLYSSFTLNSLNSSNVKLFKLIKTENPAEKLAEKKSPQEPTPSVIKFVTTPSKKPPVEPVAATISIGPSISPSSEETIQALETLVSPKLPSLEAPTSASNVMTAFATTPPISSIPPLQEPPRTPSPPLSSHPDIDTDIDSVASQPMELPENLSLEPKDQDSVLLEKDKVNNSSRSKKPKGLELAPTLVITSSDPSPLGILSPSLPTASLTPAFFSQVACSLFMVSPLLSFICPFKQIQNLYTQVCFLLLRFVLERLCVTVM
The following applies: protein: recombinant; tags: N-terminal GST; dsDNA, one strand shown. In short, it runs like this:
as §1

For another assay, the target named is T4, ETV2 (Homo sapiens, UniProt O00321 1-342).
T4 sequence: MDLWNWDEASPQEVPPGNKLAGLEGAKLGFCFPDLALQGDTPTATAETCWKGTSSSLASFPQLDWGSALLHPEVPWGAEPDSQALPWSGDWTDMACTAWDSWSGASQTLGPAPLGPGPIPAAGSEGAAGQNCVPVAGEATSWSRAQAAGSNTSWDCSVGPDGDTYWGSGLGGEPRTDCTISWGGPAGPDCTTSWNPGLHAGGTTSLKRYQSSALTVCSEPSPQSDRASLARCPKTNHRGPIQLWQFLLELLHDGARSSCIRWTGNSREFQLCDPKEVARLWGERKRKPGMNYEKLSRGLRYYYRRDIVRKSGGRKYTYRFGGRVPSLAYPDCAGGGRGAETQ
The following applies: protein: recombinant; tags: N-terminal GST; dsDNA, one strand shown. The procedure, abridged: as §1

The next assay deals with T5, ELF3 (Homo sapiens, UniProt P78545 1-371).
T5 sequence: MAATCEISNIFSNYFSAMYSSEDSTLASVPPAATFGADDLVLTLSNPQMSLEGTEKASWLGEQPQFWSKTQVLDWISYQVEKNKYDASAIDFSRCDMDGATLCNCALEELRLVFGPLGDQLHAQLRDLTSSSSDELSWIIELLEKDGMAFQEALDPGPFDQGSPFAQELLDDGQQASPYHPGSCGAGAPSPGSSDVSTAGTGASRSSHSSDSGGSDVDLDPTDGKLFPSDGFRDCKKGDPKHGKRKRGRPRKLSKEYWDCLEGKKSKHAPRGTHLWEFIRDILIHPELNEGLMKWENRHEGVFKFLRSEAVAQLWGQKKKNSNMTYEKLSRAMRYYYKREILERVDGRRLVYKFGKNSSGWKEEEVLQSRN
Particulars: protein: recombinant; tags: N-terminal GST; dsDNA, one strand shown. In short, it runs like this: as §1

In a further assay the target is CRX (Homo sapiens, UniProt O43186 1-299). The following applies: protein: recombinant; tags: N-terminal GST; dsDNA, one strand shown. The procedure, abridged:
as §1

The next assay concerns the target ETV1 (Homo sapiens, UniProt P50549 1-477). The following applies: protein: recombinant; tags: N-terminal GST; dsDNA, one strand shown. In short, it runs like this:
as §1

A further assay addresses T6, ERF (Homo sapiens, UniProt P50548 1-548).
T6 sequence: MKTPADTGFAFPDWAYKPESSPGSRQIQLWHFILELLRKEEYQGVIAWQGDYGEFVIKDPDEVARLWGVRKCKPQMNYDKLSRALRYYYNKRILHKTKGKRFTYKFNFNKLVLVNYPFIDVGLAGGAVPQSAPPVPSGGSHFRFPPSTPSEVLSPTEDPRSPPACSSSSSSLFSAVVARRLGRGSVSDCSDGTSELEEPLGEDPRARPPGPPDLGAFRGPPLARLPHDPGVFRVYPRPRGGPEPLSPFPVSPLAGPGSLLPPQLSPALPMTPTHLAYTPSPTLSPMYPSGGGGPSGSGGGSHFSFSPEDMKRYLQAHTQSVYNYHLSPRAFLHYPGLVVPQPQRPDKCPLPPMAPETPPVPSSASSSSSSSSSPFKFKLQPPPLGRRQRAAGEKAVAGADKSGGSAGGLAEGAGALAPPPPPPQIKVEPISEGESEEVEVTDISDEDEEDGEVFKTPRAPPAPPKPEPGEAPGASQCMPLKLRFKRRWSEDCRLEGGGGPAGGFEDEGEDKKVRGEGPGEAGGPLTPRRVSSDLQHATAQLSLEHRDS
The following applies: protein: recombinant; tags: N-terminal GST; dsDNA, one strand shown. The procedure, abridged: as §1

The next assay concerns the target T7, ETV3L (Homo sapiens, UniProt Q6ZN32 1-361).
T7 sequence: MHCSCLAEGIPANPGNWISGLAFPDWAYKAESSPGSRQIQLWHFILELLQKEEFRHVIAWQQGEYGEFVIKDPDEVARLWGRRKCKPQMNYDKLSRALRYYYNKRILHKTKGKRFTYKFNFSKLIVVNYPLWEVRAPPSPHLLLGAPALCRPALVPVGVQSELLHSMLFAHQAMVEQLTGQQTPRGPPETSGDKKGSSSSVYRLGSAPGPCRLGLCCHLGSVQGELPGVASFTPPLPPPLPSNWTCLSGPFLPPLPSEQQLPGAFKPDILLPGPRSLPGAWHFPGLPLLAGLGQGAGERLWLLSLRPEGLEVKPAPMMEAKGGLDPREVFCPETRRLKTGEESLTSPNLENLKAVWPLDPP
The following applies: protein: recombinant; tags: N-terminal GST; dsDNA, one strand shown. The procedure, abridged: as §1

In another assay the target is T8, ETS2 (Homo sapiens, UniProt P15036 1-469).
T8 sequence: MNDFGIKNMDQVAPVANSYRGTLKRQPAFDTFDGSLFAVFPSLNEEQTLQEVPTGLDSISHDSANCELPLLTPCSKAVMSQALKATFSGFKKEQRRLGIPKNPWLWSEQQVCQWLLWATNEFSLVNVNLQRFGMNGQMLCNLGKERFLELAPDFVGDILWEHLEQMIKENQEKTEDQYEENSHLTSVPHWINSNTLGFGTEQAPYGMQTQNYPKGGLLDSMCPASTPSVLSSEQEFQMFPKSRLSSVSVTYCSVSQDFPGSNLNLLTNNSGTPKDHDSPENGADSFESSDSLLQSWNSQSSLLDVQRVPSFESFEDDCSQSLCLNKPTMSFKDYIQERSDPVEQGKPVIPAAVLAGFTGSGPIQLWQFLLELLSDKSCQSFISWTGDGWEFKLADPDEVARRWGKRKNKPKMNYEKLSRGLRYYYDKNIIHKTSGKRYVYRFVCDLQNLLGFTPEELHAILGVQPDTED
The following applies: protein: recombinant; tags: N-terminal GST; dsDNA, one strand shown. The procedure, abridged:
as §1

A further assay concerns the target T9, SPDEF (Homo sapiens, UniProt O95238 1-335).
T9 sequence: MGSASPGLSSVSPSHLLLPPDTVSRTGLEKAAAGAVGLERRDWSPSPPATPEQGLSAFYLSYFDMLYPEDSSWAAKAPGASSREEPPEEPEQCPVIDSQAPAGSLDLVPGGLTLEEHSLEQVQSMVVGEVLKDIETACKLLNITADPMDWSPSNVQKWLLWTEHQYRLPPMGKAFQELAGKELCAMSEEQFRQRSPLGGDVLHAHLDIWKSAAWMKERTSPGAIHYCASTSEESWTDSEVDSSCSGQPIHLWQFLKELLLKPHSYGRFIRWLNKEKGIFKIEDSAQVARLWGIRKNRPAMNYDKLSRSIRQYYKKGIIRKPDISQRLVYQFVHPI
The following applies: protein: recombinant; tags: N-terminal GST; dsDNA, one strand shown. The procedure, abridged: as §1

In the next assay the target is T10, ETV7 (Homo sapiens, UniProt Q9Y603 1-341).
T10 sequence: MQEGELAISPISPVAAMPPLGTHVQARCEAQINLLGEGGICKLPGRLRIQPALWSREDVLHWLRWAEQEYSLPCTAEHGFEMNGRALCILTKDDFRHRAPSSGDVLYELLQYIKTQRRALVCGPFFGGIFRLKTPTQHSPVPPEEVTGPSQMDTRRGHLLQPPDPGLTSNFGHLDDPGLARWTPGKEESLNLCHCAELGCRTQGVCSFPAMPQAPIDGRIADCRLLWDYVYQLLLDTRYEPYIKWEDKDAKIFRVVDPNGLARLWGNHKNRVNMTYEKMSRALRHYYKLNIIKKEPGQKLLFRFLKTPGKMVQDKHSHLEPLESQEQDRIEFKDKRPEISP
The following applies: protein: recombinant; tags: N-terminal GST; dsDNA, one strand shown. The procedure, abridged: as §1

The next assay deals with T11, ELF5 (Homo sapiens, UniProt Q9UKW6-2 1-255).
T11 sequence: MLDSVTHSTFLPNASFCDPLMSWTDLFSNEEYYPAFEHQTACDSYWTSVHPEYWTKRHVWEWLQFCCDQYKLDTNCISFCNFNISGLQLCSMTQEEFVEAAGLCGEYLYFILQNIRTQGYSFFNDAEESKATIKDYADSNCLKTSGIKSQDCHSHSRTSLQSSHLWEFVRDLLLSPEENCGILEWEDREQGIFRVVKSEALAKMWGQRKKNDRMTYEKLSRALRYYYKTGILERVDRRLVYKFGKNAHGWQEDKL
Particulars: protein: recombinant; tags: N-terminal GST; dsDNA, one strand shown. The procedure, abridged:
as §1

The target in the next assay is T12, ETV3 (Homo sapiens, UniProt P41162-2 1-143).
T12 sequence: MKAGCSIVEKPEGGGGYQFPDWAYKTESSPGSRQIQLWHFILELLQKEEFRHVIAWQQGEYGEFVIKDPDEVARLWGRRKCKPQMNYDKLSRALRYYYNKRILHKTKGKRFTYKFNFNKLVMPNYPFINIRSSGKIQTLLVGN
Particulars: protein: recombinant; tags: N-terminal GST; dsDNA, one strand shown. In short, it runs like this:
as §1

The target of a further assay is ETV6 (Homo sapiens, UniProt P41212 1-452). Particulars: protein: recombinant; tags: N-terminal GST; dsDNA, one strand shown. In short, it runs like this: as §1
Chain of ETV6 (P41212 whole entry): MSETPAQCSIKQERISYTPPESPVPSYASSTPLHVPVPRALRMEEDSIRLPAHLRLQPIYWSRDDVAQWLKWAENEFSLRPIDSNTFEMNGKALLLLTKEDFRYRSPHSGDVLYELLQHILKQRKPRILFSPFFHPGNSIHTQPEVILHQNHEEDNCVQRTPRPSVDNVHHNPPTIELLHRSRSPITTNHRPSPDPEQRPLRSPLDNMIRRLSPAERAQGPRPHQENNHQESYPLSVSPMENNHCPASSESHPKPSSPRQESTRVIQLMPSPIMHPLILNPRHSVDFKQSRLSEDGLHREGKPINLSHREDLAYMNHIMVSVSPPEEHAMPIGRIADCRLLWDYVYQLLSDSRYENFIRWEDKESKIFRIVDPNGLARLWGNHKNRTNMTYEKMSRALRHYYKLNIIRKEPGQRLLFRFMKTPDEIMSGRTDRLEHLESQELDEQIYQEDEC

Chain of ETV5 (P41161 whole entry): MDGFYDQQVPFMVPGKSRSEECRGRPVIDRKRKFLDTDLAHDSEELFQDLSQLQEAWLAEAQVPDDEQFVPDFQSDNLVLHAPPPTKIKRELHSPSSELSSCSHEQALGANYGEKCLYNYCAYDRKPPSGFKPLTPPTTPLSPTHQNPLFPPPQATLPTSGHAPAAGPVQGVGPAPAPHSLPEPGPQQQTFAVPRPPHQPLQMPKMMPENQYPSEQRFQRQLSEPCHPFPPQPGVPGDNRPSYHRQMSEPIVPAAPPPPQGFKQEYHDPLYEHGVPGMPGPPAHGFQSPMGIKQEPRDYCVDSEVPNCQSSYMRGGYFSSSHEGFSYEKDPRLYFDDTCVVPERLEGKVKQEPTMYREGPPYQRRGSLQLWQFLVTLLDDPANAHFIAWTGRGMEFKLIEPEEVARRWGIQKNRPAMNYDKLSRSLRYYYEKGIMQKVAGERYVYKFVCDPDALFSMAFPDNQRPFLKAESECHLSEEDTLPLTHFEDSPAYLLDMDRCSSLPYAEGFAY
Chain of CRX (O43186 whole entry): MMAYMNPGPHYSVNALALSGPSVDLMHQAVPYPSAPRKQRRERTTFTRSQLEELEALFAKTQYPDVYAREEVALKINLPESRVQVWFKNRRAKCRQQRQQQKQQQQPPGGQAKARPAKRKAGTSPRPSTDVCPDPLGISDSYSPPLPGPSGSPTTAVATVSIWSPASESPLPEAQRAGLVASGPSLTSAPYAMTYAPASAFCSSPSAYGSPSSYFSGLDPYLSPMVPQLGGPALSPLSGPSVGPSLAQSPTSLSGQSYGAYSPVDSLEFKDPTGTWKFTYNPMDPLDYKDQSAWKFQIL
Chain of ETV1 (P50549 whole entry): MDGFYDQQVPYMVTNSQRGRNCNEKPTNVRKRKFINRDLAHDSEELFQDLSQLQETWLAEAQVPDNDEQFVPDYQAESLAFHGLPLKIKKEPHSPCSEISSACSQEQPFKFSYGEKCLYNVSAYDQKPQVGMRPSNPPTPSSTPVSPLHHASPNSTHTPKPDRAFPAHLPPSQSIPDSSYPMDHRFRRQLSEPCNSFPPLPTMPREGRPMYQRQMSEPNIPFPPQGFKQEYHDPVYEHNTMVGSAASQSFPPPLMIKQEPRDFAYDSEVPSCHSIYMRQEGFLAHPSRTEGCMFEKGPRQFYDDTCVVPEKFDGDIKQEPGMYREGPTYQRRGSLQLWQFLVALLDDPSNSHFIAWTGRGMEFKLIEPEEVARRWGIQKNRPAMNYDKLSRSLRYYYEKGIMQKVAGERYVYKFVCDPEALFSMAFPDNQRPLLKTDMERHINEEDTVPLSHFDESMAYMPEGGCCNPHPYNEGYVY

In the case of TATTAA, the binding signal is 1.14 fold enrichment (6-mer frequency, TF over GST control) with FEV; 1.13 fold enrichment (6-mer frequency, TF over GST control) with ETV5; 1.82 fold enrichment (6-mer frequency, TF over GST control) in the assay with HSF1; 1.12 fold enrichment (6-mer frequency, TF over GST control) with SPIC; 1.16 fold enrichment (6-mer frequency, TF over GST control) with ELF4; 1.02 fold enrichment (6-mer frequency, TF over GST control) with ELK4. In addition, the binding signal in the assay with ETV2 was 1.09 fold enrichment (6-mer frequency, TF over GST control); in the assay with ELF3, 1.06 fold enrichment (6-mer frequency, TF over GST control); in the assay with CRX, 2.83 fold enrichment (6-mer frequency, TF over GST control); in the assay with ETV1 it was 1.14 fold enrichment (6-mer frequency, TF over GST control); in the assay with ERF it was 1.22 fold enrichment (6-mer frequency, TF over GST control); in the assay with ETV3L it was 1.18 fold enrichment (6-mer frequency, TF over GST control). The binding signal was 1.17 fold enrichment (6-mer frequency, TF over GST control) with ETS2; 1.18 fold enrichment (6-mer frequency, TF over GST control) with SPDEF; 1.15 fold enrichment (6-mer frequency, TF over GST control) in the assay with ETV7; 1.13 fold enrichment (6-mer frequency, TF over GST control) with ELF5; 1.16 fold enrichment (6-mer frequency, TF over GST control) with ETV3; 1.12 fold enrichment (6-mer frequency, TF over GST control) with ETV6.
